This passage reports Potency results from PubChem BioAssay (NCATS).

Structures are written as SMILES. Inconclusive results are not listed. Where a call stands in place of a potency, no number is given. Activity calls are given as the source filed them. Calls follow the shape of the dose curve; as a rule, active = well fitted cell-killing curve with a large enough effect; inconclusive = small, poorly fitted or top-dose-only effect, or effect the other way; inactive = no such curve, though single readings can be large or run the other way.
Potency is read from the fitted curve at half-maximal effect.

The first assay in a line: Quantitative High-Throughput drug screen in 47 multiple myeloma cell lines against the NCATS MIPE library collection: AMO1_DSMZ cell viability assay (AID 1918927; also: nearly all actives have a fitted effect of over 30% in size). The following applies: AMO1 myeloma cells viability, CellTiter-Glo ATP luminescence, 48 h; series mostly up to 45.8 µM. The method, boiled down: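 qHTS of the MIPE 4.0 collection: 500 myeloma cells/well, 48 h drug exposure at 37C in 5% CO2, then CellTiter-Glo for 5 min at room temperature before luminescence reading.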
Take `CN(C)CCOC(c1ccccc1)c1ccccc1`: the Potency result was “inactive”.
Same read-out and setting: the same measure for `CN1C2CCC1CC(OC(=O)C(CO)c1ccccc1)C2` (centres undefined): “inactive”; for `CCN1CCCC1CNC(=O)c1cc(S(=O)(=O)CC)c(N)cc1OC` (centres undefined): 0.0743 µM (active); for `O=C(Nc1ccc([N+](=O)[O-])cc1Cl)c1cc(Cl)ccc1O`: 0.526 µM (active).
On the same count and under the same terms, for `CC[C@@]1(O)C(=O)OCc2c1cc1n(c2=O)Cc2cc3c(CN(C)C)c(O)ccc3nc2-1` the value was 0.264 µM (active); for `CS(=O)(=O)Nc1ccc([N+](=O)[O-])cc1Oc1ccccc1`, “inactive”; for `Cc1cc(C(C)(C)C)c(O)c(C)c1CC1=NCCN1`, “inactive”.
As for `CS(=O)(=O)CCNCc1ccc(-c2ccc3ncnc(Nc4ccc(OCc5cccc(F)c5)c(Cl)c4)c3c2)o1`, the Potency was 2.35 µM (active).
On the same count and under the same terms, the same measure for `CC(=O)OCC(CCn1cnc2cnc(N)nc21)COC(C)=O`: “inactive”; for `NCCS(=O)(=O)O`: “inactive”; for `O=C1c2c(O)ccc(O)c2C(=O)c2c(NCCNCCO)ccc(NCCNCCO)c21`: 0.935 µM (active).
As for `O=C(C1CCCCC1)N1CC(=O)N2CCc3ccccc3C2C1` (centres undefined), the Potency entry was “inactive”.
As for `Cc1cc(C(C)(C)C)cc(C)c1CC1=NCCN1`, the Potency result is “inactive”.
The same measure, in the same setting: the same measure for `NC(=O)OCC(COC(N)=O)c1ccccc1`: “inactive”; for `CC(C)C(=O)Nc1ccc([N+](=O)[O-])c(C(F)(F)F)c1`: 4.69 µM (active).
As for `CC1(C)O[C@H]2CC(=O)OC[C@]23[C@H]2CC[C@@]4(C)[C@H](c5ccoc5)OC(=O)[C@H]5O[C@]54[C@]2(C)C(=O)C[C@@H]13`, the Potency entry is “inactive”.
The same measure, in the same setting: for `CCC1(c2ccccc2)C(=O)NCNC1=O` the value was 10.5 µM (active); for `CCOC(=O)Nc1ccc(NCc2ccc(F)cc2)nc1N`, 18.7 µM (active); for `CN1CCC(=C2c3ccccc3CC(=O)c3sccc32)CC1`, 16.6 µM (active).
As to `Cn1c(=O)c2[nH]cnc2n(C)c1=O`, the Potency result is “inactive”.
Still for that read-out and setting: for `CN1CCN(CCCN2c3ccccc3Sc3ccc(Cl)cc32)CC1` the value was 16.6 µM (active); for `CC#C[C@]1(O)CC[C@H]2[C@@H]3CCC4=CC(=O)CCC4=C3[C@@H](c3ccc(N(C)C)cc3)C[C@@]21C`, 0.743 µM (active); for `Cn1cnc2c1c(=O)[nH]c(=O)n2C`, 9.35 µM (active).
Take `O=C(c1ccc(F)cc1)C1CCN(CCn2c(=O)[nH]c3ccccc3c2=O)CC1`: the Potency result was “inactive”.
On the same count and under the same terms, for `CN(CCOc1ccc(NS(C)(=O)=O)cc1)CCc1ccc(NS(C)(=O)=O)cc1` the value was “inactive”.
The same measure, in the same setting: the same measure for `NC(=O)NO`: 4.69 µM (active); for `CNCCCC12CCC(c3ccccc31)c1ccccc12`: 23.5 µM (active).
For the compound `Cc1ccc(-c2cc(C(F)(F)F)nn2-c2ccc(S(N)(=O)=O)cc2)cc1`, the Potency result is “inactive”.
On to `Nc1nc2c(ncn2COC(CO)CO)c(=O)[nH]1`, for which the Potency is 13.2 µM (active).
Same read-out and setting: for `CN(C)CCCN1c2ccccc2CCc2ccc(Cl)cc21` the value was 1.05 µM (active).
`COc1ccccc1N1CCN(CC(O)COc2cccc3ccccc23)CC1` (centres undefined): the Potency entry is “inactive”.

The nature of another assay: Quantitative High-Throughput drug screen in 47 multiple myeloma cell lines against the NCATS MIPE library collection: ARP1_JJKsccF8 cell viability assay (AID 1918928; also: nearly all actives have a fitted effect of over 40% in size). The conditions noted are these: ARP1 myeloma cells viability, CellTiter-Glo ATP, 48 h; series mostly up to 45.8 µM. The method in brief:
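Luminescence from CellTiter-Glo, taken after 5 min at room temperature, reports cellular ATP as viability. Cells (500 per well) had been treated 48 h at 37 °C with MIPE 4.0 compounds, scaled between DMSO and medium-only controls.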
For `CN(C)CCOC(c1ccccc1)c1ccccc1`, the Potency result is “inactive”.
For the compound `CN1C2CCC1CC(OC(=O)C(CO)c1ccccc1)C2` (centres undefined), the Potency entry is “inactive”.
The same measure, in the same setting: for `CCN1CCCC1CNC(=O)c1cc(S(=O)(=O)CC)c(N)cc1OC` (centres undefined) the value was “inactive”.
Same read-out and setting: for `O=C(Nc1ccc([N+](=O)[O-])cc1Cl)c1cc(Cl)ccc1O` the value was 1.66 µM (active); for `CC[C@@]1(O)C(=O)OCc2c1cc1n(c2=O)Cc2cc3c(CN(C)C)c(O)ccc3nc2-1`, 2.96 µM (active); for `CS(=O)(=O)Nc1ccc([N+](=O)[O-])cc1Oc1ccccc1`, 11.8 µM (active).
Same read-out and setting: for `Cc1cc(C(C)(C)C)c(O)c(C)c1CC1=NCCN1` the value was “inactive”; for `CC(=O)OCC(CCn1cnc2cnc(N)nc21)COC(C)=O`, “inactive”; for `NCCS(=O)(=O)O`, “inactive”.
In the case of `O=C1c2c(O)ccc(O)c2C(=O)c2c(NCCNCCO)ccc(NCCNCCO)c21`, the Potency was 0.469 µM (active).
Still for that read-out and setting: the same measure for `O=C(C1CCCCC1)N1CC(=O)N2CCc3ccccc3C2C1` (centres undefined): “inactive”; for `Cc1cc(C(C)(C)C)cc(C)c1CC1=NCCN1`: “inactive”.
The same measure, in the same setting: for `NC(=O)OCC(COC(N)=O)c1ccccc1` the value was “inactive”; for `CC(C)C(=O)Nc1ccc([N+](=O)[O-])c(C(F)(F)F)c1`, “inactive”.
In the case of `CC1(C)O[C@H]2CC(=O)OC[C@]23[C@H]2CC[C@@]4(C)[C@H](c5ccoc5)OC(=O)[C@H]5O[C@]54[C@]2(C)C(=O)C[C@@H]13`, the Potency entry is “inactive”.
The same measure, in the same setting: for `CCC1(c2ccccc2)C(=O)NCNC1=O` the value was “inactive”; for `CCOC(=O)Nc1ccc(NCc2ccc(F)cc2)nc1N`, “inactive”; for `CN1CCC(=C2c3ccccc3CC(=O)c3sccc32)CC1`, “inactive”.
For `Cn1c(=O)c2[nH]cnc2n(C)c1=O`, the Potency entry is “inactive”.
`CN1CCN(CCCN2c3ccccc3Sc3ccc(Cl)cc32)CC1`: the Potency was 20.9 µM (active).
For the compound `CC#C[C@]1(O)CC[C@H]2[C@@H]3CCC4=CC(=O)CCC4=C3[C@@H](c3ccc(N(C)C)cc3)C[C@@]21C`, the Potency is 1.05 µM (active).
On the same count and under the same terms, for `Cn1cnc2c1c(=O)[nH]c(=O)n2C` the value was 14.8 µM (active).
Same read-out and setting: for `O=C(c1ccc(F)cc1)C1CCN(CCn2c(=O)[nH]c3ccccc3c2=O)CC1` the value was “inactive”; for `CN(CCOc1ccc(NS(C)(=O)=O)cc1)CCc1ccc(NS(C)(=O)=O)cc1`, “inactive”; for `NC(=O)NO`, 2.96 µM (active).
Same read-out and setting: the same measure for `CNCCCC12CCC(c3ccccc31)c1ccccc12`: 20.9 µM (active).
In the case of `Cc1ccc(-c2cc(C(F)(F)F)nn2-c2ccc(S(N)(=O)=O)cc2)cc1`, the Potency result is “inactive”.
As to `COc1ccccc1N1CCN(CC(O)COc2cccc3ccccc23)CC1` (centres undefined), the Potency is 9.35 µM (active).
